# Experiments:
# Type in all cases: functional
# Plasmodium falciparum [1] = test: GSK_TCMDC: Inhibition of Plasmodium falciparum 3D7 in whole red blood cells, using parasite LDH activity as an index of growth. Test compounds present at 2uM
# Plasmodium falciparum [2] = test: GSK_TCMDC: Inhibition of Plasmodium falciparum Dd2 in whole red blood cells, using parasite LDH activity as an index of growth. Test compounds present at 2uM
# HepG2 = test: GSK_TCMDC: Percent inhibition of human HepG2 cell line. Test compounds present at 10uM.
SMILES,Inhibition (Plasmodium falciparum [1]) [%],Inhibition (Plasmodium falciparum [2]) [%],Inhibition (HepG2) [%]
CN1CCN(CC2(Nc3nccc(NCCc4cn(C)c5ccccc45)n3)CCCCC2)CC1,91,41,67
Cc1c[nH]c2ccc(/C=C/C(=O)NC3CCC(CCN4CCc5ccc(C#N)cc5CC4)CC3)cc12.Cl (stereo not drawn),100,91,9
CNc1ccc(CNCc2cccc(-c3ccc(-c4nc5cccc(C)c5[nH]4)cc3)c2)cc1.O=C(O)C(F)(F)F,100,83,26
COc1ccccc1N1CCN(Cc2c(O)ccc3cc(Br)ccc23)CC1,89,75,8
CN1CCN(c2ccnc3ccc(NC(=O)Cc4ccc5ccccc5c4)cc23)CC1,100,89,6
COc1ccc2ncc(F)c(CCN3CCC(CNC(=O)C(=O)c4c[nH]c5ccccc45)CC3)c2n1,100,99,48
CN(C)CCNCc1ccc(-c2ccc3c(Nc4ccc(Cl)cc4F)ccnc3c2)o1,99,100,14
O=C(NCCN1CCCC1)c1ccc(-c2ccc(-c3nc4cc(C(F)(F)F)ccc4[nH]3)s2)cc1,97,65,31
CC(C)(CNC(=O)/C=C/c1ccc(Cl)c(Cl)c1)CNc1cc(=O)c2ccccc2[nH]1,96,29,0
CN1CCN(c2ccnc3ccc(NC(=O)Cc4ccc(Br)c5ccccc45)cc23)CC1,96,99,8
O=C(c1ccc2ccccc2n1)N1CCCc2cc(Br)ccc21,97,74,19
O=C(NCc1cccc(F)c1)Nc1ccc(-c2cccc(-c3nc4cc(F)ccc4[nH]3)c2)cc1,88,2,31
Cc1cc(-c2ccc3c(c2)CCN(CCCOc2ccc4c(c2)CCN4C(=O)/C=C/c2ccccc2Cl)CC3)no1,88,50,52
Cc1cc(C)cc(OCC(O)CN(Cc2cc(Cl)cc(Cl)c2)C(=O)Nc2ccccc2Cl)c1 (stereo not drawn),93,37,0
N#Cc1ccc(-c2cnc3ccc(NCc4ccc(S(N)(=O)=O)cc4)nn23)cc1,98,100,7
CCCc1nc2c(N3CC(NC(=O)/C=C/c4ccccc4)C3)cccc2n1C1CC1,83,68,1
O=C(NC1CCN(c2ccnc(Nc3ccc(F)cc3)n2)C1)c1cc2ccccc2s1 (stereo not drawn),99,80,6
Cn1cc(CCNc2ccnc(NCCc3coc4ccccc34)n2)c2ccccc21,87,28,26
CC(=O)N[C@@H]1c2cc(C(C)=O)ccc2OC(C)(C)[C@@H]1O,97,3,15
Cc1cc(OCC2CCN(c3ccc(C(=O)NC4CC4)cn3)CC2)ccc1F,94,95,6
O=C(O)C(F)(F)F.c1cc(CNCC2CCN(CC3CCCCC3)CC2)cc(-n2ccnc2)c1,100,99,18

SMILES,Inhibition (Plasmodium falciparum [1]) [%],Inhibition (Plasmodium falciparum [2]) [%],Inhibition (HepG2) [%]
CCCCSc1nc2c(c(=O)n1Cc1ccco1)C1(CCCCC1)Cc1ccccc1-2,96,78,13
Br.CCCC1N=C(N)N=C(N)N1c1ccc(C)cc1 (stereo not drawn),94,2,1
Cc1noc(C)c1-c1cccc(CNCc2ccc(-c3cccc(-c4nc5ccccc5[nH]4)c3)cc2)c1.O=C(O)C(F)(F)F,100,57,50
COc1cc2nc(N3CCC(CNC(=O)/C=C/c4ccccc4F)CC3)nc(N)c2cc1OC.Cl,100,88,0
CNc1nc(Nc2ccccc2C)nc2ccccc12.Cl,100,81,17
Cc1[nH]c(C)c(-c2ccc(OCCn3cnc(Cl)c3Cl)cc2)c(=O)c1Br,95,35,2
CC(=O)Nc1ccc(OCCCN(Cc2ccccc2OC(F)(F)F)c2ccc(C(F)(F)F)c(C#N)c2)c(Cl)c1,91,80,5
CC(C)(CNCc1ccccc1)c1nc(-c2ccc(Cl)c(O)c2)c(-c2ccncc2)[nH]1.Cl,100,99,77
CCNc1cc(C(=O)N[C@@H](Cc2ccccc2)[C@H](O)CNC(C)(C)c2cccc(OC)c2)cc(N2CCCC2=O)c1.O=CO,100,99,0
Cc1cn(CC(=O)Nc2cccc(-c3cccc(-c4nc5cccc(C)c5[nH]4)c3)c2)c(=O)[nH]c1=O,100,100,2
CCCCCCCc1c(C)nc2c(OC)cccc2c1O,89,85,0
COc1ccccc1Cc1nc2ccccc2nc1SCC(=O)Nc1cccc(C(F)(F)F)c1,97,91,8
COc1ccc2nccc([C@H](O)CN3CCC(NCc4nc5cccc(F)c5[nH]4)CC3)c2c1.O=C(O)C(=O)O,98,0,0
CC[C@H](C)CNC(=O)c1cccc(-c2cccc(CNCC3CNCCCO3)c2)n1.O=C(O)C(F)(F)F (stereo partly drawn),91,54,15
Cc1cc(C)c(NC(=O)N2CCCN(CCCCCNC(=O)/C=C/c3ccc(Cl)c(Cl)c3)CC2)c(C)c1,91,0,12
Fc1ccc2[nH]c(-c3cccc(-c4ccc(CN5CCC(CCN6CCCCC6)CC5)cc4)c3)nc2c1.O=C(O)C(F)(F)F,100,100,91
CO/C(=C\C=C\c1cc2cc(Cl)c(Cl)cc2[nH]1)C(=O)NCCCN1CCCC[C@H]1C,100,91,41
Fc1c(CNCC2CCN(CC3CCCCC3)CC2)cccc1C(F)(F)F.O=C(O)C(F)(F)F,93,7,35
COc1ccc2ccccc2c1CNCC1CCN(CC2CCCCC2)CC1.O=C(O)C(F)(F)F,98,27,23
Fc1ccc(-c2nc(NCc3cccc(C(F)(F)F)c3)nn2-c2cccc(C(F)(F)F)c2)cc1C(F)(F)F,90,58,2
Cc1cccc2nc(-c3ccc(-c4ccc(CN5CCN(CCO)CC5)cc4)cc3)[nH]c12.O=C(O)C(F)(F)F,100,97,20

SMILES,Inhibition (Plasmodium falciparum [1]) [%],Inhibition (Plasmodium falciparum [2]) [%],Inhibition (HepG2) [%]
COc1cc(C(=O)NCc2nn(CCN3CCC(N4CCCC4)CC3)cc2-c2ccc(Cl)c(Cl)c2)cc(OC)c1OC,97,0,16
C#CCNCc1ccc(-c2ccc(-c3nc4cc(C(F)(F)F)ccc4[nH]3)s2)cc1.O=C(O)C(F)(F)F,98,28,37
COc1ccc2nccc([C@@H](O)CN3CCC(NCc4nc5c(C#N)cccc5[nH]4)CC3)c2c1.O=C(O)C(=O)O,96,9,0
CN1CCc2cc(I)c(O)cc2C1Cc1ccccc1Cl.Cl (stereo not drawn),98,96,0
CO/C(=C\C=C\c1cc2cc(Cl)c(Cl)cc2[nH]1)C(=O)NCCCNC12CC3CC(CC(C3)C1)C2,99,76,29
CC(C)N(Cc1ccccc1)C(=O)CN1C(=O)COc2ccc(S(=O)(=O)N3CCCCCC3)cc21,99,99,0
Cc1cc(N2CCCC2)nc(Nc2ccc(NC(=O)CC(C)C)cc2)n1,95,53,37
COc1ccc(-c2ccc(NC(=O)c3ccc(Cl)cc3)cc2)cc1CN1CCC(O)CC1.O=C(O)C(F)(F)F,89,15,20
O=C(Nc1cccc(CN2CCCN(Cc3ccc(O)cc3)CC2)c1)c1ccc(Cl)c(Cl)c1.O=C(O)C(F)(F)F,100,81,22
CN1CCCC(CN2CCN(Cc3ccc(-c4cccc(-c5nc6cc(F)ccc6[nH]5)c4)cc3)CC2)C1.O=C(O)C(F)(F)F (stereo not drawn),100,99,92
CC(NCCc1cccc(Cl)c1)C(O)c1ccc(OCCCCCCOc2ccc(C(O)C(C)NCCc3cccc(Cl)c3)cc2)cc1 (stereo not drawn),100,100,96
FC(F)(F)c1ccc2[nH]c(-c3cccc(-c4cccc(CN5CCN(c6ccncc6)CC5)c4)c3)nc2c1.O=C(O)C(F)(F)F,100,99,93
C[C@H](CNc1ccnc(Nc2ccc3[nH]c(=O)[nH]c3c2)n1)c1ccccc1,99,2,50
Cc1noc(C)c1-c1cccc(CNCc2ccc(-c3ccc(-c4nc5cccc(C)c5[nH]4)cc3)cc2)c1.O=C(O)C(F)(F)F,100,95,28
Cc1cccc2nc(-c3cccc(-c4cccc(CNCc5ccc(S(C)(=O)=O)cc5)c4)c3)[nH]c12.O=C(O)C(F)(F)F,100,66,13
CSc1sc(NC(=O)Nc2cccc(C(F)(F)F)c2)cc1C#N,99,46,27
CCN(CC)CCCN1CCN(C(=O)c2cccc(-c3noc(C(F)(F)F)n3)c2)CC1,91,74,0
COC(=O)c1cccc(CNCc2ccc(-c3ccc(-c4nc5cc(F)ccc5[nH]4)cc3)cc2)c1.O=C(O)C(F)(F)F,100,95,8
COc1cccc2c(C)cc(NCc3ccc(Cl)cc3)nc12,97,5,7

# From ChEMBL document CHEMBL1157539, “Thousands of chemical starting points for antimalarial lead identification” (Nature, 2010)
